Pf growth 48h = P. falciparum growth inhibition at 48 hours (one generation). AID 504832. P. falciparum luciferase growth in erythrocytes, 48 h. hit rate 5.9% among 310,000. Potency, µM (series often up to 28.7 µM), inactives show top-dose activity change, negative = inhibition, hits mostly inhibitors; further: potency means the concentration at half of the fitted maximal effect; on the % scale 0 is the no-effect control and ±100 the full control effect
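Compounds are pin-transferred into medium, infected erythrocytes (2% hematocrit, 0.1% parasitemia final) are added, and plates sit one parasite generation at 37 C in 5% CO2. Detection reagent is then added and luminescence measured.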
Cycloheximide cs = counter-screen for Shiga toxin inhibitors: cycloheximide protein synthesis inhibition; cell reporter, cycloheximide protein synthesis inhibition counterscreen; max response, %; hit rate 12% among 300,000; AID 2314; in the data active means max response mostly above about 13%, no sharp cut-off; inactive means mostly below about 14%; further: read at 38.3 µM for the half of the compounds with a filed dose; 0% is about no effect
LmPK inh = inhibitors of Leishmania mexicana pyruvate kinase; Q27686; purified LmPK, Kinase-Glo ATP luminescence, 1 h; AID 1721; hit rate 0.37% among 290,000; Potency, µM (doses to about 57.5 µM), for the others: at the highest dose activity change, negative = inhibition, actives largely listed as inhibitors; further: potency means the concentration at half of the fitted maximal effect; on the % scale 0 is the no-effect control and ±100 the full control effect
Target sequence (Q27686 whole entry, looked up): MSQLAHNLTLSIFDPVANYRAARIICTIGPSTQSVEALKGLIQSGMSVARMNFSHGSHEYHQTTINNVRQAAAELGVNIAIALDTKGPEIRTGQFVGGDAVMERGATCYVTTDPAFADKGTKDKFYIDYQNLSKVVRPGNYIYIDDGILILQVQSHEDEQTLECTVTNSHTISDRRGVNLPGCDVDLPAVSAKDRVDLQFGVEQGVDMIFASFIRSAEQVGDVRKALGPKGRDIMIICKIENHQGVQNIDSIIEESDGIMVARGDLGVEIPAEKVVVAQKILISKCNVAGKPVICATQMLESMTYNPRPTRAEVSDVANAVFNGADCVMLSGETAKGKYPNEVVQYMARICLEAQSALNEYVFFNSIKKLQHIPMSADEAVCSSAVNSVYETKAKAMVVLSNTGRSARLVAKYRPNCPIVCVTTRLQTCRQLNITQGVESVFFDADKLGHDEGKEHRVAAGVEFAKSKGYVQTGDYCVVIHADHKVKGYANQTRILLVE
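Purified LmPK (0.1 nM) converted ADP (0.1 mM) to ATP with PEP (0.5 mM) in imidazole buffer pH 7.2 with KCl and MgCl2, 1 h at room temperature. ATP was read by Kinase-Glo luminescence; data normalized to uninhibited and no-enzyme controls.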
Pf growth 96h = inhibits malaria parasite growth, 96 h; P. falciparum luciferase reporter growth, 96 h; Potency, µM (series often up to 28.7 µM), without a hit: top-dose activity change, negative = inhibition, hits mostly inhibitors; hit rate 6.9% among 320,000; AID 504834; further: potency means the concentration at half of the fitted maximal effect; on the % scale 0 is the no-effect control and ±100 the full control effect
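P. falciparum expressing integrated firefly luciferase grown in erythrocytes (2% hematocrit, 0.05% parasitemia final) with compounds for 96 hours at 37 C, 5% CO2. Growth inhibition read as loss of luminescence after adding luciferase detection reagent.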
Shiga inhibitor = inhibitors of Shiga toxin in Vero cells | hit rate 9.2% among 290,000 | Vero cells, Shiga toxin protein synthesis inhibition reporter | inhibition, % at 38.7 µM | AID 2315; in the data active means inhibition mostly above about 28%, no sharp cut-off; inactive means mostly below about 43%; further: 0% is about no effect
The depositor's hits bear a star; i = inactive; u = inconclusive; x = not tested or not shown; [ ] = dose if it differs, or a comment. In the library only some 22% were active in any assay of this set; here they are far more common. Unless noted, the call rests on the fitted dose curve; in most records, active means well fitted inhibition curve with a large enough effect; inconclusive means small, poorly fitted or top-dose-only effect, or another doubt; inactive means no such curve, though single readings can be large or run the other way.

SMILES	Pf growth 48h	Cycloheximide cs	LmPK inh	Pf growth 96h	Shiga inhibitor
O=S(Cc1ccc(Br)cc1)Cc1nnc(SCc2c(Cl)cccc2Cl)n1-c1ccccc1 (centres undefined)	u	-0.8	3.3%	u	-7.0
CC1=CCC2C(=O)N(c3ccc4ccccc4n3)C(=O)C2C1 (centres undefined)	17.2%	9.4*	-2.0%	13.1%	-32.6
COc1ccc(-n2c(SCC(=O)NCC3CCCO3)nc3c(c2=O)SC(C)C3)cc1 (centres undefined)	11.7µM*	3.8	5.0%	u	7.8
Clc1ccc(CSc2ccc(-c3ccco3)nn2)cc1	146.5%	23.4*	-0.5%	35.9%	125.6*
CO/N=C/c1ccc(Oc2ccc(C)cc2)c([N+](=O)[O-])c1	i	43.3*	8.0%	134.7%	63.8
CC1(C)CC(=O)C2=C(C1)N=C1SCCC(=O)N1C2c1cccc([N+](=O)[O-])c1 (centres undefined)	267.5%	-9.1	-2.6%	-16.6%	8.1
COc1ccc(-n2c(CCC(=O)O)ccc2-c2ccc(F)cc2)c(OC)c1	18.8%	10.0	3.9%	33.4%	20.3
CN(C)c1cc[n+](CC(=O)c2ccc(OC(F)F)cc2)cc1	0.738µM*	1.8	2.6%	0.738µM*	2.5
CCC1=C(c2ccc(C)cc2)S(=O)(=O)N=C1N1CCC(C(=O)NCCCN2CCCCC2C)CC1 (centres undefined)	-28.3%	7.6	1.2%	-1.5%	-9.5
CCn1c(SCC(=O)Nc2ccc3c(c2)OCCO3)nnc1-c1ccccn1	0.0%	2.4	-4.2%	2.08µM*	83.9
COc1ccc(S(=O)(=O)n2ccc(C(C)Oc3ccc(-c4ccccc4)c(F)c3)n2)cc1 (centres undefined)	13.1µM*	10.6	-0.1%	16.5µM*	4.3
COc1cc(C(CCN2CCCC2)c2c(OC)cc(OC)c3c2OC(=O)CC3c2ccc(N(C)C)cc2)cc(OC)c1OC (centres undefined)	x	-5.5	x	x	-9.8
Cc1cc(NC(=O)CCc2ccc(S(=O)(=O)N3CCOCC3)cc2)n(-c2ccccc2)n1	13.1µM*	1.7	-4.0%	u	-3.5
O=C(Nc1cccc(F)c1)Nc1ccc2c(c1)OCO2	94.4%	59.1*	-9.1%	47.1%	85.0*
CN(Cc1ccccc1F)C(=O)c1ccc(Oc2ccccc2)cc1	5.9%	1.7	-9.4%	2.1%	19.5
CCOc1ccc(C(C)(C)C)cc1S(=O)(=O)n1nc(C)cc1C	4.65µM*	-0.1	7.4%	8.28µM*	-6.2
Cc1ccc(NS(=O)(=O)c2cc(C(=O)N(C)C)ccc2C)cc1C	-10.5%	-1.3	2.9%	41.3%	-2.5
O=C(CN1CCCCCCC1)NC(=O)NC1CCCCC1	0.0%	23.2	0.9%	u	51.4
Cc1cccc(NC(=O)Cc2noc3ccccc23)c1C	32.1%	22.3	-0.2%	31.7%	34.2*
Cn1c(-c2ccc3c(c2)OCO3)cnc1NCc1ccccc1Cl	-4.3%	32.7*	-2.3%	49.5%	72.7*
CCOc1ccccc1N(CC(=O)Nc1ccccc1C(=O)N1CCCC1)S(C)(=O)=O	-27.9%	-2.5	3.1%	9.5%	-11.4
COc1ccc(S(=O)(=O)N2Cc3ccccc3CC2C(=O)Nc2ccc3c(c2)OCO3)cc1 (centres undefined)	u	46.5*	-1.2%	u	79.2
CCc1cccc2c(C(=O)COC(=O)c3nn(C)c(=O)c4ccccc34)c[nH]c12	x	3.2	5.9%	-7.3%	0.7
CN1CCN(CC(=O)Nc2nc(-c3c[nH]c4ccccc34)cs2)CC1	u	22.2*	9.1%	u	62.1*
COc1ccc(NC(=S)NCc2ccc(F)cc2)cc1	-14.7%	9.5	0.2%	11.2%	4.7
SMILES	Pf growth 48h	Cycloheximide cs	LmPK inh	Pf growth 96h	Shiga inhibitor
COc1ccc(-c2cc(OC(=O)c3ccc(F)cc3)c3c(C)oc(C)c3c(=O)c2)cc1	u	-3.9	0.8%	10.4µM*	-6.4
O=C(c1ccc(F)cc1)N1CCCC(C(=O)N2CCc3ccccc3C2)C1 (centres undefined)	8.6%	-2.2	-0.7%	-1.6%	15.8
Brc1ccc(-c2nc(-c3ccccn3)no2)o1	188.0%	13.7*	31.6µM*	u	-6.2
O=[N+]([O-])c1cc2c(cc1CN1CCN(c3ccccc3)CC1)OCO2	30.2%	34.9*	-2.2%	u	x
Cc1c(C)c2ccc(OCC(=O)NCCCN3CCCC3=O)cc2oc1=O	-8.1%	-6.3	0.8%	-8.2%	18.3
COc1ccc(C)cc1N(CC(=O)Nc1ccc(S(=O)(=O)N2CCCC2)cc1)S(C)(=O)=O	-20.6%	17.1	-8.2%	13.4%	-7.1
C#CCn1c(=O)c2c(nc(/C=C/c3cccc(OC)c3)n2C)n(CCCOP(=O)(O)O)c1=O	x	-9.8	x	x	2.3
CN1c2ccccc2C(=O)C(=C2SCCCS2)S1(=O)=O	2.4%	24.9*	-0.4%	-19.8%	32.5
C=CCNc1nc2c(c(=O)[nH]c(=O)n2C)n1CCCc1ccccc1	-85.4%	-1.9	-1.9%	u	-1.8
Cc1ccc2c(COC(=O)C3=COCCO3)cc(=O)oc2c1	x	64.0*	5.0%	u	89.2*
CCOC(=O)N/N=C\c1cccc(OC)c1OC/C=C/c1ccccc1	u	15.8	3.7%	u	33.6*
COc1ccccc1N=c1oc2c(OC)cccc2cc1C(=O)NCc1ccco1	4.0%	48.5*	3.5%	u	114.6*
CC(=O)Nc1ccc2c(c1)CN(c1cc(C)ccc1C)CO2	6.3%	-2.9	3.4%	u	-13.2
OCCNCc1c(OCc2ccc(Cl)cc2)ccc2ccccc12	0.0%[0.00184 µM]	-7.5	-3.8%	-18.3%	-3.0
COc1cccc(N2CCN(C(=O)c3ccc4nc(N5CCCCC5)sc4c3)CC2)c1	x	76.8*	1.3%	u	108.7*
CCCCc1cc(=O)oc2cc(OCC(=O)NCc3ccccn3)ccc12	6.5%	3.6	1.0%	-4.5%	-5.9
CCN(CC)CCCNC(=O)c1cc(-c2ccc(O)cc2)on1	x	0.4	-3.7%	u	-8.2
CCCCOc1ccc(C(=O)NCCc2ccccc2)cc1	27.2%	41.8*	0.3%	2.62µM*	91.4*
O=[N+]([O-])c1ccc(N2CCOCC2)cc1NC(c1ccccc1)c1ccccc1	u	-1.7	3.3%	2.08µM*	-3.3
O=C1COc2ccc(C(=O)COC(=O)c3ncc(Cl)c(Cl)c3Cl)cc2N1	44.0%	x	x	54.7%	x
Cc1nnc(NC(=O)c2cccc(F)c2)s1	101.7%	7.2	-1.9%	u	-2.7
O=C(Nc1cccc(-c2cccc(F)c2)c1)C1CCN(C2CCOCC2)CC1	u	0.8	3.9%	7.38µM*	-4.8
Nc1cc(=O)[nH]c(SCC(=O)N2CCC(Cc3ccccc3)CC2)n1	u	x	x	-28.0%	x
CCOc1ccc(-c2nnn(CC(=O)NCc3ccc(F)cc3)n2)cc1OCC	2.5%	-6.2	-0.8%	u	-12.5
CC(=O)n1cc(/C=N/NC(=O)c2cccc(O)c2)c2ccccc21	x	36.0*	-3.5%	u	59.3*
O=C(c1cc(COc2ccc(F)cc2Cl)on1)N1CCc2sccc2C1	-12.2%	26.4*	-2.7%	43.6%	43.1*
COc1ccccc1C(=O)NNC(=O)c1ccc(NC(=O)CC(C)C)cc1	u	1.7	6.6%	266.1%	-5.3
CCN(CC)C1CCN(C(=O)c2ccc(OC3CCN(Cc4ccccn4)CC3)cc2)C1 (centres undefined)	-19.8%	-1.3	6.0%	u	-2.3
OC(CNCc1cccs1)c1ccccc1 (centres undefined)	13.1µM*	0.8	-1.9%	u	-3.7

Compound activity: PubChem, National Center for Advancing Translational Sciences (NCATS)
